# In PubChem BioAssay (NCATS):
# Several values for one entry are separate records, joined by “and”; a condition that tells them apart may be missing. Identical values can stand only once. Results filed as inconclusive are left out. Entries that show only a call come without a potency. Activity calls are given as the source filed them. Unless noted, the call rests on the fitted dose curve; in most records, active means well fitted curve in the direction sought with a large enough effect; inconclusive means small, poorly fitted or top-dose-only effect, or another doubt; inactive means no such curve, though single readings can be large; an effect the other way counts as inactive or inconclusive. Where a SMILES comes first, the peptide text is derived from it. Bridges are numbered along the chain shown (N, C = ends). [ ]: non-standard residue; d: D form. The star is where a group is joined. ξ: configuration not given here. X1 = CC[C@@H](C)[C@@H](N)C1=N[C@H](C(=O)*)CS1; d(aIle) = CC[C@H](C)[C@@H](N)C(=O)O; d(aThr) = C[C@@H](O)[C@@H](N)C(=O)O; ξThr(3R) = C[C@@H](O)C(N)C(=O)O; X3 = CC[C@@H](C)CCCCC(=O)*; dOrn = NCCC[C@@H](N)C(=O)O; dDab = NCC[C@@H](N)C(=O)O
# Key:
# [1] = qHTS Assay for Identifying Gametocytocidal Compounds (AID 743244); further: potency means the concentration at half of the fitted maximal effect;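 on max response: actives lower the fluorescent signal which means gametocytes are killed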; details: P. falciparum 3D7 stage III-V gametocytes, alamarBlue, 72 h; max response: stronger effect = lower value
# How it was run: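 In this qHTS viability screen, late-stage 3D7 gametocytes are incubated with compound for 72 h, then with alamarBlue for 24 h; reduced resorufin fluorescence marks killing.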
# [2] = qHTS assay to identify small molecule inhibitors of chordoma cells - UCH-1 (AID 1259355); details: UCH-1 chordoma viability, CellTiter-Glo, 48 h, combination, with auranofin plus four topoisomerase inhibitors; series mostly up to 46.1 µM; further: nearly all actives have a fitted effect of over 55% in size
# How it was run: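 Screening used approved and investigational drugs in 15-point titration against 800 seeded cells per well. A fixed combination of auranofin with camptothecin, doxorubicin, rubitecan and topotecan followed compound addition, and growth was scored by CellTiter-Glo after 48hr.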
# [3] = P-glycoprotein substrates identified in KB-8-5-11 adenocarcinoma cell line, qHTS therapeutic library screen (AID 1346987); details: KB-8-5-11 (P-gp overexpressing) viability, CellTiter-Glo, 72 h; series mostly up to 44.5 µM; further: nearly all actives have a fitted effect of over 65% in size
# How it was run: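 In this qHTS, P-gp-rich KB-8-5-11 cells received library compounds across a concentration range. Viability was quantified by luminescence after 72 h at 37 degree C.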
# [4] = qHTS profiling for inhibitors of Plasmodium falciparum (3D7) proliferation (AID 743322; call rule not given here;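 further: infected erythrocytes exposed to compound for 72 h before lysis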); details: P. falciparum 3D7 proliferation; at 28.7 µM (top of the series) unless noted
# How it was run: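 Parasite DNA was quantified by SYBR Green I fluorescence (ex 485, em 535 nm) after overnight lysis in saponin/Triton buffer at room temperature. Cultures at 0.3% parasitemia and 2.5% hematocrit were first exposed to compound for 72 h at 37 C; signals were normalised to artemisinin (0.29 uM) and vehicle wells.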
# [5] = qHTS profiling for inhibitors of Plasmodium falciparum (DD2) proliferation (AID 743323; call rule not given here); details: lower = more inhibition; at 28.7 µM (top of the series) unless noted
# How it was run: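 1536-well qHTS; infected RBCs 0.3% parasitemia/2.5% Hct final; cpd 72 h 37 C 5% CO2; lysis buffer + SYBR Green I, o/n RT dark; FI 485/535; norm. to 0.29 uM artemisinin and DMSO, plate-stack corrected.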
# [6] = qHTS profiling for inhibitors of Plasmodium falciparum (HB3) proliferation (AID 743324); details: Plasmodium falciparum HB3 blood-stage proliferation; at 28.7 µM (top of the series) unless noted
# How it was run: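 SYBR Green fluorescence (485 ex/535 em) of lysed cultures, incubated overnight at room temperature in the dark, quantifies parasite DNA. Infected erythrocytes at 0.3% parasitemia and 2.5% hematocrit were exposed 72 h; values normalized to DMSO and 0.29 uM artemisinin controls.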
# [7] = qHTS assay to identify small molecule inhibitors of chordoma cells - UCH-2 (AID 1259356); details: UCH-2 chordoma viability, CellTiter-Glo ATP luminescence, 48 h; series mostly up to 46.1 µM
# [8] = qHTS assay for small molecule agonists of the antioxidant response element (ARE) signaling pathway measured by Nrf2-dependant transcriptional activity - cell viability counter screen (AID 720653; active means well fitted curve in the direction sought with a large enough effect in the repeat runs; an effect the other way counts as inactive or inconclusive); details: ARE-bla HepG2 viability, CellTiter-Glo ATP luminescence, 16 h; stronger effect = lower value
# How it was run: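 ARE-bla HepG2 cells treated with compounds for 16 h at 37C; this counter screen measures viability as intracellular ATP by CellTiter-Glo luminescence after 30 min at room temperature.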
# [9] = qHTS assay for cell viability of HEK293 cells (AID 743288); details: ATP luminescence (CellTiter-Glo), 18 h; max response: stronger effect = lower value; further: nearly all actives have a fitted effect of over 50% in size
# How it was run: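 Readout is luciferase-coupled ATP content (CellTiter-Glo luminescence, 30 min room temperature) as a measure of metabolically competent cells. Parental HEK293 cells were plated 5 h or more before compound addition, then treated 18 h at 37 C.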
# [10] = qHTS assay for cell viability of the p53RE-bla HCT-116 cell line (AID 743292); details: p53RE-bla HCT-116 viability, ATP luminescence, 16 h; series mostly up to 95 µM; further: nearly all actives have a fitted effect of over 55% in size
# How it was run: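 CellSensor p53RE-bla HCT-116 cells, 4,000/well, preincubated 5 h at 37 C, then exposed to compounds in DMSO for 16 h at 37 C. Viability read as CellTiter-Glo luminescence (intracellular ATP) after 30 min at room temperature.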
smiles,measurement,setting,value
CCC(O)c1ccccc1 (stereo unspecified),max response,[1],11% (inactive)
same,Potency,[2],inactive
same,Potency,[3],inactive
CCN(CC)CCOCCOC(=O)C(CC)(CC)c1ccccc1,remaining parasite growth % (stronger effect = lower value),[4],90.6%
same,"activity, percent of control",[5],50.9%
same,"remaining proliferation (% of control), lower = more inhibition",[6],65.7%
same,Potency,[2],inactive
same,Potency,[7],inactive
CCCC(=O)O,max response,[1],-0.429% (inactive)
same,Potency,[2],inactive
same,Potency,[3],inactive
COc1cc(S(C)=O)ccc1-c1nc2ncccc2[nH]1 (stereo unspecified),max response,[1],11.9% (inactive)
same,Potency,[2],inactive
same,Potency,[3],inactive
C[C@]12CCC(=O)C[C@@H]1CC[C@@H]1[C@@H]2CC[C@]2(C)C=CC[C@@H]12,Potency,[2],inactive
same,Potency,[3],inactive
CC(=O)N[C@@H]1C(O[C@H]2O[C@H](C(=O)O)C(O)[C@H](O)[C@H]2O)[C@H](O)[C@@H](CO)O[C@H]1O[C@@H]1C(C(=O)O)O[C@@H](O[C@H]2[C@H](O)[C@@H](CO)OC(O)[C@@H]2NC(C)=O)[C@H](O)[C@H]1O (stereo partly specified),max response,[1],-1.86% (inactive)
same,Potency,[2],inactive
same,Potency,[3],inactive
O=C1[O][Bi][O]c2ccccc21,max response,[1],14.5% (inactive)
same,Potency,[2],inactive
same,Potency,[3],inactive
CCN(CC)CCCC(C)Nc1cc(/C=C/c2ccccc2Cl)nc2cc(Cl)ccc12 (stereo unspecified),Potency,[1],11.2 µM (active)
same,Potency,[2],inactive
same,Potency,[7],inactive
O=C(CCCCCCCCCCCCC1CCCC1)Nc1ccc(S(=O)(=O)c2ccc(NC(=O)CCCCCCCCCCCCC3CCCC3)cc2)cc1,max response,[1],1.73% (inactive)
same,Potency,[2],inactive
same,Potency,[3],inactive
CC(C)(O/N=C(\C(=O)N[C@@H]1C(=O)N2C(C(=O)[O-])=C(C[n+]3ccccc3)CS[C@H]12)c1csc(N)n1)C(=O)O,max response,[1],20.4% (inactive)
same,Potency,[2],inactive
same,Potency,[3],inactive
CC[C@@H](C)[C@@H](N)C1=N[C@H](C(=O)N[C@@H](CC(C)C)C(=O)N[C@@H](CCC(=O)O)C(=O)N[C@@H](C(=O)N[C@@H]2CCCCNC(=O)[C@@H](CC(N)=O)NC(=O)[C@@H](CC(=O)O)NC(=O)[C@@H](Cc3cnc[nH]3)NC(=O)[C@@H](Cc3ccccc3)NC(=O)[C@@H]([C@H](C)CC)NC(=O)[C@@H](CCCN)NC2=O)[C@@H](C)CC)CS1 (X1-LE[d(aIle)][dK][dOrn][dI][dF][dH][dD][dN]; lactam 4-C),max response,[1],17.8% (inactive) and -1.65% (inactive)
same,Potency,[2],inactive
same,Potency,[3],inactive
C=CC1=C(C(=O)O)N2C(=O)[C@@H](NC(=O)/C(=N/OCC(=O)O)c3csc(N)n3)[C@H]2SC1 (stereo in doubt),max response,[1],-1.34% (inactive)
same,Potency,[7],inactive
same,Potency,[3],inactive
CC[C@@H](C)CCCCC(=O)N[C@H](CCN)C(=O)N[C@@H](C(=O)N[C@H](CCN)C(=O)N[C@@H]1CCNC(=O)C([C@@H](C)O)NC(=O)[C@@H](CCN)NC(=O)[C@@H](CCN)NC(=O)[C@@H](CC(C)C)NC(=O)[C@@H](Cc2ccccc2)NC(=O)[C@@H](CCN)NC1=O)[C@@H](C)O (stereo partly drawn) (X3-[dDab][d(aThr)][dDab][dDab][dDab][dF][dL][dDab][dDab][ξThr(3R)]; lactam 4-C),max response,[1],13.9% (inactive)
same,Potency,[7],inactive
same,Potency,[3],inactive
NC(=O)OCC(O)COc1ccc(Cl)cc1 (stereo unspecified),max response,[1],9.36% (inactive)
same,Potency,[3],inactive
O=C(O)c1ccc(OCCn2ccnc2)cc1,max response,[1],0.359% (inactive)
same,Potency,[7],inactive
same,Potency,[3],inactive
O=C(O[C@H]1CN2CCC1CC2)N1CCc2ccccc2[C@@H]1c1ccccc1,max response,[1],5.85% (inactive)
same,Potency,[7],inactive
same,Potency,[3],inactive
C[C@H](NCCc1ccc(O)cc1)[C@H](O)c1ccc(O)cc1,max response,[1],10.2% (inactive)
same,Potency,[7],inactive
same,Potency,[3],inactive
CCN(CC)CCOC[C@H]1O[C@@H](O)[C@H](OCCN(CC)CC)[C@@H](O)[C@@H]1O,Potency,[7],inactive
same,Potency,[3],inactive
CCN(CC)CCOc1ccccc1OC,max response,[1],-0.561% (inactive)
same,Potency,[7],inactive
same,Potency,[3],inactive
CC1=CCC2CC1C2(C)C (stereo unspecified),max response,[8],-2.11% (inactive)
same,max response,[1],3.27% (inactive)
same,max response,[9],-5.13% (inactive)
same,outcome,[10],inactive
same,Potency,[7],inactive
same,Potency,[3],inactive
CN[C@H](CC(C)C)C(=O)N[C@H]1C(=O)N[C@@H](CC(N)=O)C(=O)N[C@H]2C(=O)N[C@H]3C(=O)N[C@H](C(=O)N[C@@H](C(=O)O)c4cc(O)cc(O)c4-c4cc3ccc4O)[C@H](O)c3ccc(c(Cl)c3)Oc3cc2cc(c3O[C@@H]2O[C@H](CO)[C@@H](O)[C@H](O)[C@H]2O[C@H]2C[C@](C)(N)C(O)[C@H](C)O2)Oc2ccc(cc2Cl)[C@H]1O (stereo partly specified),max response,[1],3.65% (inactive) and -0.964% (inactive)
same,Potency,[7],inactive
same,Potency,[3],inactive
OC[C@H]1O[C@@](CO)(O[C@H]2O[C@H](CO)[C@@H](O)[C@H](O)[C@H]2O)[C@@H](O)[C@@H]1O,max response,[8],-5.77% (inactive)
same,max response,[1],6.47% (inactive)
same,max response,[9],-4.31% (inactive)
same,outcome,[10],inactive
same,Potency,[7],inactive
same,Potency,[3],inactive
